Screening data from PubChem.
Rows were chosen to be rich in hits. Some 3% of all compounds tested hit in one or more screens of this group.
SENP8 block-1 – human SENP8 protease inhibitors, primary screen, biochemical, fluorescence, Nedd8 protein substrate, uHTS; Sentrin-specific protease 8 (Homo sapiens), Q96LD8; recombinant SENP8; inhibition, % at 20 µM; 360,000 compounds, 0.64% hits; AID 602440, 2012; in the data active = inhibition mostly above about 40%, no sharp cut-off; inactive = mostly below about 27%
Target sequence (Q96LD8 whole entry, looked up): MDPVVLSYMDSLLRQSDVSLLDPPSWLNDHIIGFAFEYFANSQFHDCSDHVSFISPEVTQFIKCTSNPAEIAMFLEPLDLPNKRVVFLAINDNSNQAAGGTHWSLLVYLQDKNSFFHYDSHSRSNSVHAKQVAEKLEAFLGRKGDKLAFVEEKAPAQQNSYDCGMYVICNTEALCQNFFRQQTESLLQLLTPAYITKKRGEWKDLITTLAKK
C8 TRAIL sens – viability loss with TRAIL in NB7+C8 cells, primary screen, TRAIL sensitizer project, cell-based, ATPlite luminescence. 360,000 compounds, 1% hits. inhibition (viability loss, TRAIL sensitization), % at 10 µM;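 active = compounds causing at least 50% loss of cell viability in the single-dose screen, relative to plate controls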
SENP7 inh – SENP7 protease inhibitors, primary screen, biochemical, luminescence, uHTS; Sentrin-specific protease 7 (Homo sapiens), Q9BQF6; recombinant SENP7, Z-RLRGG-aminoluciferin luminescence, 40 min; inhibition, % at 5 µM; 330,000 compounds, 1.5% hits; AID 434973, 2010;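 active = inhibition above about 50% at the single test dose, limit read from the data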;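 also: plate controls were DMSO with enzyme for no effect and no enzyme buffer wells for full effect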
Target sequence (Q9BQF6 706-1050 limits assumed): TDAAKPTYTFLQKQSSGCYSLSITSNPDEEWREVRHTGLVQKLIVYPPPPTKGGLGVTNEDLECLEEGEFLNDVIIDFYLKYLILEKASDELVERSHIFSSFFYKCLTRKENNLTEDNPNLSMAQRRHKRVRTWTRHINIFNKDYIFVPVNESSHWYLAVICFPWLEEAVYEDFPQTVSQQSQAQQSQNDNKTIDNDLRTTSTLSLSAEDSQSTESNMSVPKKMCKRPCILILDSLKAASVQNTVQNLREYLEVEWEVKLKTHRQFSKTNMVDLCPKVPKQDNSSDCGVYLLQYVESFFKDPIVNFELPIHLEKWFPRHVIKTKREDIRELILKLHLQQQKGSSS
PPC-1+TRAIL kill – compounds killing PPC-1 cancer cells with TRAIL present, primary screen, TRAIL potentiator project, ATPLite luminescence, uHTS | PPC-1 cells + TRAIL, ATPLite viability luminescence | cell killing (% activity), % at 4 µM or 5 µM | 220,000 compounds, 0.41% hits | AID 1443, 2008;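 active = cell killing above 50% in the first pass at 4 µM, then a duplicate retest at 5 µM averaging 50% or more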;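 also: plate controls were cells with TRAIL plus DMSO for no effect and medium-only wells lacking cells for full effect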
SENP6 block – SENP6 protease inhibitors, primary screen, biochemical, luminescence, uHTS | Recombinant SENP6 catalytic domain, aminoluciferin luminescence | inhibition, % at 10 µM | 330,000 compounds, 1.8% hits;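 active = inhibition above about 50% at the single tested dose, limit read from the data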;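 also: plate controls were DMSO wells with enzyme for no effect and DMSO wells lacking enzyme for full effect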
SENP8 block-2 – SENP8 protease inhibitors, primary screen, biochemical, luminescence | AID 2540, 2010 | purified SENP8, Z-RLRGG-aminoluciferin cleavage | inhibition, % at 10 µM | Sentrin-specific protease 8 (Homo sapiens), Q96LD8 | 330,000 compounds, 1.2% hits; in the data active = inhibition above about 50%
SENP8 confirm – SENP8 protease inhibitors, retest, confirmation, biochemical, luminescence, single concentration; 6,200 compounds, 40% hits; AID 488912, 2010; shares compounds with SENP7 inh; Recombinant SENP8, Z-RLRGG-aminoluciferin luminescence, 60 min; inhibition, % at 12.5 µM;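 active = mean inhibition across replicates above about 50%, limit read from the data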
SENP6 confirm – SENP6 protease inhibitors, confirmation, biochemical, luminescence, single concentration | shares compounds with SENP7 inh | recombinant SENP6, Z-RLRGG-aminoluciferin luminescence | inhibition, % at 12.5 µM | 6,200 compounds, 58% hits
SENP7 confirm – SENP7 protease inhibitors, retest, confirmation, biochemical, luminescence, single concentration; shares compounds with SENP7 inh; recombinant SENP7, Z-RLRGG-aminoluciferin luminescence, 40 min; inhibition, % at 12.5 µM; 6,200 compounds, 69% hits
Casp3 select – caspase-3 protease inhibitors, confirmation, selectivity assay for SENP inhibitor project, biochemical, single concentration | inhibition, % at 12.5 µM | shares compounds with SENP7 inh | purified caspase-3, Z-DEVD-aminoluciferin luminescence, 60 min | 6,200 compounds, 60% hits;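 active = mean inhibition above about 50%, limit read from the data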;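 also: plate controls were enzyme with DMSO for no effect and wells without caspase-3 for full effect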
Luc interf – interferes with luciferase luminescence in SENP counter-screen; inhibition, % at 12.5 µM; shares compounds with SENP7 inh; Pre-incubated SENP8/Z-RLRGG-aminoluciferin, luciferase luminescence interference; 6,200 compounds, 39% hits;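 active = mean inhibition above about 50% when retested at one dose, limit read from the data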;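 also: plate controls were DMSO wells with completed reaction for no effect and substrate without enzyme for full effect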
Active calls of the source: *; i = inactive; / = no result shown.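 The calls were made as follows, unless noted: active = mean inhibition above about 50% in the one-dose retest (limit read from the data); inactive = the rest.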

SMILES | SENP8 block-1 | C8 TRAIL sens | SENP7 inh | PPC-1+TRAIL kill | SENP6 block | SENP8 block-2 | SENP8 confirm | SENP6 confirm | SENP7 confirm | Casp3 select | Luc interf
CC(=O)O[C@@]12CO[C@@H]1C[C@H](O)[C@@]1(C)C(=O)[C@H](O)C3=C(C)[C@@H](OC(=O)[C@H](O)[C@@H](NC(=O)OC(C)(C)C)c4ccccc4)C[C@](O)([C@@H](OC(=O)c4ccccc4)[C@H]21)C3(C)C | / | / | -6 | 2 | -4 | 12 | / | / | / | / | /
CCOC(=O)C1(C(F)(F)F)N=C(C(F)(F)F)Nc2ccccc21 (centres undefined) | 5 | -11 | 72* | 15 | 3 | -5 | 9 | 7 | 2 | -4 | -8
CC(=O)c1ccc(N=Nc2ccc(N(C)C)cc2)cc1 | 37 | 78* | 93* | 45 | 54* | 75* | 16 | 25 | 16 | 53* | 13
CN(C)C1CN(Cc2cn(Cc3ccc(C(F)(F)F)cc3)nn2)S(=O)(=O)C1 (centres undefined) | 16 | -19 | / | / | / | / | / | / | / | / | /
COc1ccccc1N1CCN(C(=O)CCNS(=O)(=O)c2cc(Br)cnc2N)CC1 | -1 | -8 | 9 | / | 5 | -6 | / | / | / | / | /
CCc1nnc(NC(=O)CSc2ccc(-c3ccc(C)cc3)nn2)s1 | 2 | 42 | 5 | 40 | 0 | -2 | / | / | / | / | /
Nc1ccccc1N=Nc1ccccc1N | -88 | 24 | 85* | / | 86* | 77* | 85* | 83* | 96* | 73* | 64*
Nc1nn(-c2cccc(F)n2)cc1-c1ccccc1 | 7 | 33 | 92* | 25 | 87* | 84* | -28 | 81* | 97* | 83* | 27
COc1ccc(S(=O)(=O)Nc2cc(SCC(=O)O)c(O)c3ccccc23)cc1 | 40 | 44 | 31 | / | 76* | 51* | 30 | 59* | 13 | 10 | 16
CCc1nc2ccc(C(=O)Nc3cccc(C(C)=O)c3)cc2nc1CC | 8 | -1 | 3 | 12 | 33 | 5 | / | / | / | / | /
CCc1ccc(NC(=O)Nc2ccon2)cc1 | 21 | 28 | 52* | / | 23 | 19 | 42 | 35 | 70* | 52* | 44
COc1ccc(CC(=O)NCc2n[nH]c(=S)n2-c2cccc(Cl)c2)cc1 | 10 | -1 | 3 | 18 | 18 | 4 | / | / | / | / | /
O=C(O)c1ccc2nc(-c3ccccc3)sc2c1 | -8 | 18 | 100* | 22 | 98* | 94* | 98* | 99* | 102* | 96* | 98*
CN(C)c1ccc(/C=N/NC(=O)c2nonc2N)cc1[N+](=O)[O-] | 29 | -1 | 55* | 6 | 45 | 21 | 27 | 27 | 76* | 75* | 59*
Cc1cc(N2CCN(C)CC2)nc2ccc(NC(=S)N3CCN(c4ccc(Cl)cc4)CC3)cc12 | -387 | -22 | 8 | 15 | 55* | 2 | 12 | 6 | 9 | 5 | 3
Oc1cc(NCCc2cccnc2)cc2cccnc12 | -158 | 44 | 39 | / | 72* | 48 | 14 | 49 | 14 | 88* | -4
Cc1c(NC(=O)c2ccccc2N)cccc1C(=O)O | -100 | -5 | 71* | 10 | 56* | 46 | 74* | 68* | 89* | 25 | 39
Cc1ccc(-c2nc3ccccc3nc2NN)cc1 | -312 | 15 | 79* | 10 | 91* | 85* | 20 | 67* | 92* | 74* | 31
Cc1oc(-c2ccccc2)nc1C(=O)OCC(=O)NC(=O)NCC(C)C | -3 | -1 | 65* | 6 | -23 | 26 | 4 | 6 | 17 | 28 | 12
CCCCN(C)CCNC(=O)CCNC(=O)Cn1ccc2ccccc2c1=O | -2 | -4 | -5 | 0 | -30 | -19 | / | / | / | / | /
O=C(Nc1nc2c(F)c(F)c(F)cc2s1)c1ccco1 | -99 | 5 | 38 | / | 68* | 53* | 49 | 48 | 78* | 52* | 21
COc1ccc2sc3ccccc3c(=O)c2c1 | i | 3 | 81* | 8 | 88* | 74* | 46 | 47 | 78* | 53* | 28
CCOC(=O)c1cc(-c2ccc(OC)cc2)nn1-c1ccc(C(=O)O)cc1 | -7 | 5 | 4 | -14 | -6 | -5 | / | / | / | / | /
COc1ccc(NC(=O)c2ccc3c(c2)OCO3)cc1 | 13 | 41 | 60* | / | 68* | 62* | 63* | 61* | 87* | 88* | 72*
COc1cccc(C(=O)/C=C/Nc2cc(C)ccc2O)c1 | -15 | 55* | 101* | 16 | 92* | 84* | 5 | 92* | 99* | 72* | 87*
SMILES | SENP8 block-1 | C8 TRAIL sens | SENP7 inh | PPC-1+TRAIL kill | SENP6 block | SENP8 block-2 | SENP8 confirm | SENP6 confirm | SENP7 confirm | Casp3 select | Luc interf
CCOC(=O)c1c(NC(=O)CN2CCN(c3ccc(Cl)cc3)CC2)sc(C)c1C | -18 | -11 | 55* | 19 | -15 | -9 | -1 | 5 | 8 | 4 | 2
Cc1csc(NC(=O)C2COc3ccccc3O2)n1 (centres undefined) | 14 | 13 | 1 | 2 | 33 | -1 | / | / | / | / | /
CC(O)CNc1nc2ccccc2n1CC(=O)NCCc1ccc(Cl)cc1 (centres undefined) | 30 | 1 | -4 | 2 | -10 | -8 | / | / | / | / | /
COc1ccc(C2C(=O)c3ccccc3C2=O)cc1 | -19 | 31 | 12 | 18 | 57* | 62* | -8 | 67* | 91* | 84* | 62*
CCCCn1c(N)c(N(CC(C)C)C(=O)c2cccc(S(=O)(=O)N(CC)c3ccccc3)c2)c(=O)[nH]c1=O | -11 | -14 | / | / | / | / | / | / | / | / | /
O=C(Cn1ncc2ccccc2c1=O)Nc1cccc(C(F)(F)F)c1 | 15 | -7 | / | / | / | / | / | / | / | / | /
COc1cc(C(=O)NCCN2C(=O)S/C(=C\c3cccs3)C2=O)cc(OC)c1OC | 6 | -2 | 64* | 3 | 12 | 56* | 2 | 4 | 9 | 6 | 0
CC1(C(=O)Nc2cccc3cccnc23)CCN1Cc1cccc2c1OCO2 (centres undefined) | -70 | -6 | / | / | / | / | / | / | / | / | /
